Data reported in publication PMC4081100, “A DNA-binding-site landscape and regulatory network analysis for NAC transcription factors in Arabidopsis thaliana”.

Legend:
Experiment in all cases: universal protein binding microarray (PBM); transcription factors of Arabidopsis thaliana; high values mean tight binding
[1] = target: T1, GST-ANAC092(1-176) (Arabidopsis thaliana, UniProt Q9FKA0 1-176); conditions: protein: recombinant; tags: GST; chain copies: 2; dsDNA, one strand shown
T1 sequence: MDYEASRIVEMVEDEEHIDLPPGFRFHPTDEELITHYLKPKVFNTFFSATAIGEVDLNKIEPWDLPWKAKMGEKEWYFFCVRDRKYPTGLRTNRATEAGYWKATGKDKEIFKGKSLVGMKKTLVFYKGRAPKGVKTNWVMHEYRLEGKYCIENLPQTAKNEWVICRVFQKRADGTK
Method in brief: (§1)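 Cells were induced to make GST-tagged NAC-domain, full-length or DNA-binding-domain proteins, and zinc acetate was added for zinc-finger proteins. These proteins were purified on glutathione–Sepharose 4B, quantified by A280 or anti-GST western blot, and applied in duplicate at 200 to 500 nM final to custom all-10-mer Agilent 4 × 180K arrays that primer extension had made double-stranded. Binding is given as the normalised enrichment score (E-score) for scored gapped and ungapped 8-mers.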

[2] = target: GST-NTL6(1-168) (Arabidopsis thaliana, UniProt Q9SCK6 1-168); conditions: protein: recombinant; tags: GST; chain copies: 2; dsDNA, one strand shown
Chain of GST-NTL6(1-168) (Q9SCK6 1-168): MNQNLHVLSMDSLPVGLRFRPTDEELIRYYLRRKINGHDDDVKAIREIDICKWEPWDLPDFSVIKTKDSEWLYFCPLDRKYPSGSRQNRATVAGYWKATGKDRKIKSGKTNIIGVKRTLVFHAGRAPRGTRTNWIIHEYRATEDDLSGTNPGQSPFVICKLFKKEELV
Method in brief: as §1

[3] = target: T2, GST-ANAC019 NAC domain (Arabidopsis thaliana, UniProt Q9C932 14-162); conditions: protein: recombinant; tags: GST; chain copies: 2; dsDNA, one strand shown
T2 sequence: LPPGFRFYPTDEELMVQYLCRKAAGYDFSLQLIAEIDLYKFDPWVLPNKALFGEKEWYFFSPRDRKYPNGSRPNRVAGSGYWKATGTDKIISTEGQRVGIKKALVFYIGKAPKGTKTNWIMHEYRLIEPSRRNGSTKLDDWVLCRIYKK
Method in brief: as §1

[4] = target: T3, GST-ANAC055(1-171) (Arabidopsis thaliana, UniProt Q9LDY8 1-171); conditions: protein: recombinant; tags: GST; chain copies: 2; dsDNA, one strand shown
T3 sequence: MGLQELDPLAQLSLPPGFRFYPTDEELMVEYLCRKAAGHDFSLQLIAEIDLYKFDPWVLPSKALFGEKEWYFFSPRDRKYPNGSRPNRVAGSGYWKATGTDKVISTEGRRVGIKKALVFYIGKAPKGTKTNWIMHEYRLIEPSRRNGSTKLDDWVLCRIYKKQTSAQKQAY
Method in brief: as §1

[5] = target: T4, GST-ATAF1 NAC domain (Arabidopsis thaliana, UniProt Q39013 7-158); conditions: protein: recombinant; tags: GST; chain copies: 2; dsDNA, one strand shown
T4 sequence: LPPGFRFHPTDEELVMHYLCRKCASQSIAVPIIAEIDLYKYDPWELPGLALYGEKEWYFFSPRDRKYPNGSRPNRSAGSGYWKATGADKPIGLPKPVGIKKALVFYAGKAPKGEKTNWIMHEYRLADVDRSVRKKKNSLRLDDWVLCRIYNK
Method in brief: as §1

[6] = target: T5, GST-ANAC092(1-285) full length (Arabidopsis thaliana, UniProt Q9FKA0 1-285); conditions: protein: recombinant; tags: GST; chain copies: 2; dsDNA, one strand shown
T5 sequence: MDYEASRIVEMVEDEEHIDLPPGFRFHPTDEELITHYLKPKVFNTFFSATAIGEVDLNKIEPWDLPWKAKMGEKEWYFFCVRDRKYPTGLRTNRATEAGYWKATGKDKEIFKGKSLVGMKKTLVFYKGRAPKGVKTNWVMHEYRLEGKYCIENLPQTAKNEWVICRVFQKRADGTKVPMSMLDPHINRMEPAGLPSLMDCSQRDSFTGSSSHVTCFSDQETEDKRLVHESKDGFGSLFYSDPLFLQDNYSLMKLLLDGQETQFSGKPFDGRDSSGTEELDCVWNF
Method in brief: as §1

[7] = target: T6, GST-NST2(1-184) (Arabidopsis thaliana, UniProt Q9M274 1-184); conditions: protein: recombinant; tags: GST; chain copies: 2; dsDNA, one strand shown
T6 sequence: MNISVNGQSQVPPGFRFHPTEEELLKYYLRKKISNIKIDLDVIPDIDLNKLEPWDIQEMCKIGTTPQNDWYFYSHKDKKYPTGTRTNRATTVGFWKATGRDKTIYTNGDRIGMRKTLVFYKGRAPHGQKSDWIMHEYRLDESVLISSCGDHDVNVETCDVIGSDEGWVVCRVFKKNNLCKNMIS
Method in brief: as §1

[8] = target: T7, GST-SND1(1-203) (Arabidopsis thaliana, UniProt Q9LPI7 1-203); conditions: protein: recombinant; tags: GST; chain copies: 2; dsDNA, one strand shown
T7 sequence: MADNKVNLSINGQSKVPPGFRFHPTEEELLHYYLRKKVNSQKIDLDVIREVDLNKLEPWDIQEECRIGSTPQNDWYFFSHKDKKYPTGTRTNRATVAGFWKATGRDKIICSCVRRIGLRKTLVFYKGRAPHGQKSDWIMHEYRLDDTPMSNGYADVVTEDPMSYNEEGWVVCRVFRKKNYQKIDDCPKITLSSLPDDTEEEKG
Method in brief: as §1

[9] = target: T8, GST-VND3 NAC domain (Arabidopsis thaliana, UniProt Q9FH59 12-162); conditions: protein: recombinant; tags: GST; chain copies: 2; dsDNA, one strand shown
T8 sequence: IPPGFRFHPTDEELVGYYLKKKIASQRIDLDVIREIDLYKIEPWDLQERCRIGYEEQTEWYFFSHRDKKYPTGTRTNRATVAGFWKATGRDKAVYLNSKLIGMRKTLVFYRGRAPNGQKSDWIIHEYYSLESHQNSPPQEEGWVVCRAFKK
Method in brief: as §1

[10] = target: T9, GST-VND7 NAC domain (Arabidopsis thaliana, UniProt Q9C8W9 9-158); conditions: protein: recombinant; tags: GST; chain copies: 2; dsDNA, one strand shown
T9 sequence: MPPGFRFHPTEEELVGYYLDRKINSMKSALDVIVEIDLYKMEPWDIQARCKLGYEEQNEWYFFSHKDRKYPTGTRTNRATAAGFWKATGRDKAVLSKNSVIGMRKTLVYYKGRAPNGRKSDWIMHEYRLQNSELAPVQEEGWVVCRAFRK
Method in brief: as §1

[11] = target: GST-WRKY1(266-371) (Arabidopsis thaliana, UniProt Q9SI37 266-371); conditions: protein: recombinant; tags: GST; dsDNA, one strand shown
Chain of GST-WRKY1(266-371) (Q9SI37 266-371): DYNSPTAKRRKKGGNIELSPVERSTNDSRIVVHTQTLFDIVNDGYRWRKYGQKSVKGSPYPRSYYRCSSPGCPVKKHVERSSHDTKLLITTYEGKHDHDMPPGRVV
Method in brief: as §1

[12] = target: T10, GST-NAP(1-166) (Arabidopsis thaliana, UniProt O49255 1-166); conditions: protein: recombinant; tags: GST; chain copies: 2; dsDNA, one strand shown
T10 sequence: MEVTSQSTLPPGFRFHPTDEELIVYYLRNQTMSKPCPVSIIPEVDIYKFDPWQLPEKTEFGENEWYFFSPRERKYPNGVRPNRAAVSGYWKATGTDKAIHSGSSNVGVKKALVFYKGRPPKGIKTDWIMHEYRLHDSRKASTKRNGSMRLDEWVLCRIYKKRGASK
Method in brief: as §1

[13] = target: T11, GST-NTL8 NAC domain (Arabidopsis thaliana, UniProt Q9XIN7 14-156); conditions: protein: recombinant; tags: GST; chain copies: 2; dsDNA, one strand shown
T11 sequence: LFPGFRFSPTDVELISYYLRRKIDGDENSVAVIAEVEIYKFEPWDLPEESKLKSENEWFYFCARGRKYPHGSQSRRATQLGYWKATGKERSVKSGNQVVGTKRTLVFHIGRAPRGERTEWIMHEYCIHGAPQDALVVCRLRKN
Method in brief: as §1

Sequence	binding signal [1] [E-score]	binding signal [2] [E-score]	binding signal [3] [E-score]	binding signal [4] [E-score]	binding signal [5] [E-score]	binding signal [6] [E-score]	binding signal [7] [E-score]	binding signal [8] [E-score]	binding signal [9] [E-score]	binding signal [10] [E-score]	binding signal [11] [E-score]	binding signal [12] [E-score]	binding signal [13] [E-score]
TAGCGTGA	0.441	0.0555	0.209	0.114	0.17	0.454	0.228	0.42	0.242	0.191	0.0738	–	–
GTCAACAC	0.238	–	0.138	0.173	0.092	0.23	0.134	0.134	0.133	0.154	0.478	0.163	–
TCACGTCA	0.429	–	0.38	0.354	0.321	0.429	0.188	0.343	0.322	0.367	0.292	0.329	–
GCAAGTCA	0.187	0.0738	–	–	0.0771	0.301	0.0804	0.175	0.115	0.12	0.423	–	–
GTCACGCA	0.319	–	0.307	0.236	0.193	0.4	0.119	0.257	0.167	0.252	0.228	0.197	–
GTCGCGTA	0.307	0.0763	–	–	0.195	0.414	0.109	0.422	0.102	0.233	0.145	0.171	–
GACGCAAC	0.438	–	0.294	0.293	0.282	0.457	0.295	0.325	0.295	0.259	0.0608	0.37	–
ATTACGTC	0.366	–	0.329	0.353	0.356	0.405	0.333	0.432	0.37	0.357	0.0595	0.376	–
TAACGTAA	0.452	0.135	0.25	0.254	0.34	0.449	0.402	0.488	0.375	0.413	0.0682	0.309	0.174
GACGTAAA	0.355	–	0.298	0.256	0.365	0.399	0.333	0.431	0.329	0.204	0.0785	0.311	–
AACACGTC	0.397	–	0.33	0.325	0.316	0.428	0.0538	0.12	0.343	0.312	0.131	0.262	–
CTTGCGTC	0.337	–	0.0715	0.0764	0.0507	0.402	0.106	0.162	0.0748	0.058	0.0999	0.21	–
TAAGGTCA	–	0.242	–	–	0.094	–	–	0.132	0.223	0.143	0.441	0.14	0.0905
ACGCAAGG	0.399	–	0.084	0.106	0.106	0.448	0.226	0.39	0.122	0.128	0.201	0.2	0.152
ATGTCAAC	–	0.0563	–	0.133	0.127	–	0.0828	0.0631	0.089	0.124	0.443	0.106	–
ACGCAACC	0.483	–	0.455	0.421	0.428	0.492	0.434	0.481	0.416	0.443	0.107	0.478	0.146
GAACACGC	0.382	0.0566	0.289	0.237	0.19	0.427	0.205	0.158	0.138	0.174	–	0.248	–
GTTGACTA	–	0.072	0.079	0.0652	0.103	0.133	–	0.062	0.158	0.0849	0.49	–	–
